Experimental data reported in PubChem BioAssay AID1159580 (chemical genetic matrix, 2015).
“And” between values parts separate entries of the source, which are not always exact repeats. Equal entries are not always repeated. In all, about 5,500 compounds went through this assay and about 2,000 (36%) were called active. Inconclusive results (about 18%) are left out. Rule as the data show it: active = normalized growth mostly below about 0.91 (no sharp cut-off); inconclusive = no clear call, values can overlap the other calls; inactive = mostly above about 0.92. The list shows a part of the results.

Assay: chemical genetic growth profiling, strain panel (AID 1159580);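 also: tested at 20 µM; growth read once vehicle control cultures reached saturation at 30 °C; 1 = growth at the plate median or of vehicle wells; lower values mean less growth of the strain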
Details: S. cerevisiae deletion strains, growth OD

Measured: normalized growth

CC1(C)OC(=O)NC1=O
inactive: locus YAL021C, strain ccr4, stronger effect = lower value 0.996 | locus YAL026C, strain drs2, stronger effect = lower value 0.976 | locus YAL030W, strain snc1, stronger effect = lower value 1.01 | locus YBL061C, strain skt5, stronger effect = lower value 1.02 | locus YBR009C, strain hhf1, stronger effect = lower value 1 | locus YBR021W, strain FUR4, stronger effect = lower value 0.996 | locus YBR023C, strain chs3, stronger effect = lower value 1.01 | locus YBR171W, strain sec66, stronger effect = lower value 1.01 | locus YBR229C, strain ROT2, stronger effect = lower value 0.984 | locus YBR231C, strain swc5, stronger effect = lower value 1.04 | locus YBR279W, strain paf1, stronger effect = lower value 1.01 | locus YCL011C, strain gbp2, stronger effect = lower value 1 | locus YCL016C, strain dcc1, stronger effect = lower value 1 | locus YCL029C, strain bik1, stronger effect = lower value 0.969 | locus YCL069W, strain vba3, stronger effect = lower value 1 | locus YCR088W, strain abp1, stronger effect = lower value 0.994 | locus YDL005C, strain med2, stronger effect = lower value 0.997 | locus YDL035C, strain GPR1, stronger effect = lower value 1.04 | locus YDL040C, strain nat1, stronger effect = lower value 1.01 | locus YDL074C, strain BRE1, stronger effect = lower value 0.986 | locus YDL101C, strain DUN1, stronger effect = lower value 0.981 | locus YDL134C, strain PPH21, stronger effect = lower value 1.02 | locus YDL185W, strain tfp1, stronger effect = lower value 0.979 | locus YDL192W, strain arf1, stronger effect = lower value 0.985 | locus YDR001C, strain nth1, stronger effect = lower value 0.992 | locus YDR069C, strain doa4, stronger effect = lower value 1.03 | locus YDR101C, strain arx1, stronger effect = lower value 1 | locus YDR137W, strain rgp1, stronger effect = lower value 1 | locus YDR159W, strain sac3, stronger effect = lower value 0.983 | locus YDR162C, strain NBP2, stronger effect = lower value 1.01 | locus YDR195W, strain ref2 1.01 | locus YDR297W, strain sur2, stronger effect = lower value 1.02 | locus YDR318W, strain mcm21, stronger effect = lower value 0.98 | locus YDR334W, strain swr1, stronger effect = lower value 0.993 | locus YDR335W, strain msn5, stronger effect = lower value 1.02 | locus YDR388W, stronger effect = lower value 0.98 | locus YDR392W, strain spt3, stronger effect = lower value 0.944 | locus YDR502C, strain sam2, stronger effect = lower value 0.994 | locus YEL003W, strain gim4, stronger effect = lower value 1 | locus YEL037C, strain rad23, stronger effect = lower value 0.992 | locus YEL061C, strain CIN8 (second series), stronger effect = lower value 0.991 | locus YEL061C, strain CIN8, stronger effect = lower value 0.991 | locus YER015W, strain faa2, stronger effect = lower value 1.01 | locus YER016W, strain bim1, stronger effect = lower value 1.01 | locus YER110C, stronger effect = lower value 0.965 | locus YER111C, strain swi4, stronger effect = lower value 0.993 | locus YER155C, strain BEM2 (second series), stronger effect = lower value 0.972 | locus YER155C, strain BEM2, stronger effect = lower value 0.994 | locus YER167W, strain BCK2, stronger effect = lower value 0.997 | locus YFR010W, strain ubp6, stronger effect = lower value 1.03 | locus YGL078C, strain dbp3, stronger effect = lower value 0.975 | locus YGL086W, strain mad1, stronger effect = lower value 1 | locus YGL167C, strain pmr1, stronger effect = lower value 1.01 | locus YGL173C, strain kem1, stronger effect = lower value 1.04 | locus YGL227W, strain vid30, stronger effect = lower value 0.968 | locus YGL240W, strain doc1, stronger effect = lower value 1.02 | locus YGL248W, strain PDE1, stronger effect = lower value 0.985 | locus YGL253W, strain hxk2, stronger effect = lower value 1.01 | locus YGR078C, strain PAC10, stronger effect = lower value 0.992 | locus YGR135W, strain pre9, stronger effect = lower value 0.958 | locus YGR252W, strain gcn5, stronger effect = lower value 0.969 | locus YHR013C, strain ard1, stronger effect = lower value 1.01 | locus YHR027C, strain rpn1, stronger effect = lower value 1.01 | locus YHR030C, strain SLT2, stronger effect = lower value 0.994 and 1.03 | locus YHR079C, strain IRE1 (second series), stronger effect = lower value 0.983 | locus YHR079C, strain IRE1, stronger effect = lower value 1.02 | locus YHR094C, strain hxt1, stronger effect = lower value 0.972 | locus YHR129C, strain ARP1, stronger effect = lower value 0.998 | locus YHR142W, strain chs7, stronger effect = lower value 1 | locus YHR200W, strain rpn10, stronger effect = lower value 0.981 | locus YIL066C, strain RNR3, stronger effect = lower value 0.993 | locus YIL073C, strain SPO22, stronger effect = lower value 0.952 | locus YIL125W, strain kgd1, stronger effect = lower value 0.988 | locus YIR030C, strain dcg1, stronger effect = lower value 0.972 | locus YJL092W, strain hpr5, stronger effect = lower value 0.989 | locus YJL095W, strain BCK1 (second series), stronger effect = lower value 1.01 | locus YJL095W, strain BCK1, stronger effect = lower value 0.981 and 0.994 | locus YJL115W, strain asf1, stronger effect = lower value 0.992 | locus YJL129C, strain trk1, stronger effect = lower value 0.94 | locus YJL134W, strain LCB3, stronger effect = lower value 0.992 | locus YJL154C, strain vps35, stronger effect = lower value 0.995 | locus YJL164C, strain tpk1, stronger effect = lower value 0.994 | locus YJL166W, strain qcr8, stronger effect = lower value 1.03 | locus YJL168C, strain set2, stronger effect = lower value 0.974 | locus YJL187C, strain SWE1 (second series), stronger effect = lower value 0.98 | locus YJL187C, strain SWE1, stronger effect = lower value 1.02 | locus YJR043C, strain POL32, stronger effect = lower value 1.03 | locus YJR066W, strain TOR1, stronger effect = lower value 0.957
